Results from the supplement of paper PMC3334620.
The full ranking holds about 33,000 sequences; the median of “E-score (-0.5 to 0.5)” is about -0.056, and the highest 2% start at about 0.38. For the sample, the highest values were picked, then their nearest neighbours and some sequences at random.

Target: Stb4 (UniProt P50104)
Assay: PBM E-score (8-mer binding enrichment) (E-score (-0.5 to 0.5)); higher = stronger / more preferred TF binding
Settings: protein concentration: 200 nM; construct: GST-DNA-binding domain
Method in brief: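 Yeast transcription factors, full-length or as DNA-binding domains, were expressed with a GST tag using PURExpress in vitro transcription/translation. At about 100-200 nM they were applied to universal all-10-mer Agilent arrays, double-stranded by primer extension on fresh or once-stripped slides. Fluorescent anti-GST detected bound protein, and masliner normalised the scans. E-scores for ungapped eight-base words, pooled with reverse complements, came from the Universal PBM Analysis Suite.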

Sequence of UniProt P50104 (P50104 whole entry): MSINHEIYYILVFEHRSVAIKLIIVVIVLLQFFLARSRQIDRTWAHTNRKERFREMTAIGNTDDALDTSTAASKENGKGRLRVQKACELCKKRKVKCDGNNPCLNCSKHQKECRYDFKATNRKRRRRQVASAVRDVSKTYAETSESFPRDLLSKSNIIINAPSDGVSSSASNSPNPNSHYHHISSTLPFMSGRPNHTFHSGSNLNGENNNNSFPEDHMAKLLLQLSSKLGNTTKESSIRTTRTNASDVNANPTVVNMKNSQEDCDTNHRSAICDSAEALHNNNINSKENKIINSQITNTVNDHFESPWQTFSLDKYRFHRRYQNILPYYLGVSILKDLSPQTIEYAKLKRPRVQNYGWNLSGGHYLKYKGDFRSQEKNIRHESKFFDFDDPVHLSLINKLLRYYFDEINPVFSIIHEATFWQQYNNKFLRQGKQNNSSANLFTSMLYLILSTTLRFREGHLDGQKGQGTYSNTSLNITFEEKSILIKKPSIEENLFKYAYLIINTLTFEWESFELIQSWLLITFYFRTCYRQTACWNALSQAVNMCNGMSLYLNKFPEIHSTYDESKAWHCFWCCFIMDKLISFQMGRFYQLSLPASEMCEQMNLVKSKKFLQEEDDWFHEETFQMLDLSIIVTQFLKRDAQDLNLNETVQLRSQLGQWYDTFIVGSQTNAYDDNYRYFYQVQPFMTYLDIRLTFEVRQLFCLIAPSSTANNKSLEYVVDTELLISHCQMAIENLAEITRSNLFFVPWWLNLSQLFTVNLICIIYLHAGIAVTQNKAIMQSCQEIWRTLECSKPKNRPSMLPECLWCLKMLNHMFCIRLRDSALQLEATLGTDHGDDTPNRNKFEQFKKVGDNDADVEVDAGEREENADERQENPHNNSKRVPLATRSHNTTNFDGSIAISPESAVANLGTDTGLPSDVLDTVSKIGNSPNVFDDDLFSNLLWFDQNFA

Sequence	PBM E-score
CATCCGTC	0.308
GGTGAGTA	-0.183
TTCGGCAA	0.454
GATAAGCA	0.136
CAGGAAGG	-0.208
ACCCGATA	0.349
CGCTCGTC	-0.19
CCAGTGCA	-0.303
GTTTCGAA	-0.145
AGAGGGCA	-0.289
GGTCGGAA	0.439
ACAAACCC	0.0864
CACAACCC	-0.0519
CCTCGGAC	0.321
ATAGCCGG	0.353
ACTCCGAT	0.242
CGATCCTA	-0.0737
CCCTTCGC	-0.135
GAGCCGCA	0.0237
GCCTCGCC	0.0101
CCTATCCC	0.176
GACGGATA	0.385
CTTACCGC	0.119
GGGCGGAA	0.308
CTCTACTC	-0.106

Sequence	PBM E-score
GAGACGCA	0.0275
AGGTCGGA	0.345
GCCCGACA	0.187
GTATCCCA	-0.0937
AGCTAAAA	-0.0535
GGGAATCA	0.0543
TATGACGA	-0.111
CACGGGAC	0.214
GCCGAGCA	0.357
CCCACTCG	0.0329
GCATCCGC	0.295
GGTAGACC	0.143
TAACTTCA	-0.143
GGAGCCCA	-0.203
CGTTGATA	0.0343
CGAAAACA	0.123
CCGAGCGG	0.431
CGTGCTTA	-0.0565
GGGCCCGA	0.278
GTTCCGAA	0.479
CCGGATGC	0.396
ACTTCGCG	0.116
CACGGTGG	-0.061
GAATCCGA	0.4
TCCCGGAA	0.407

Sequence	PBM E-score
CCACTCTC	0.0625
CGATGGTC	-0.158
ATTTAAAT	-0.101
TCTAGTAA	-0.126
ATACGGAA	0.36
CTGCCTAA	-0.169
ATTGAGAA	-0.0694
AGTTCCAG	-0.136
AGGAAAGC	-0.0848
CGAGTCAA	-0.0247
ACTCTGAC	-0.0524
ACCCCCGA	0.317
AGCTGCAA	-0.0718
GGGTCGAA	0.0324
AATTTCGA	-0.152
CTTGCCGC	0.18
CGCGAGCC	0.143
ATTAGAGG	6e-05
AGCCGGAC	0.239
ACGTTTGC	-0.11
GCGTCGAA	-0.0895
CACGAGGG	-0.0631
ACATCCGA	0.486
TTACCGAA	0.424
CCGCGCAA	0.0559

Sequence	PBM E-score
AGGCAGGA	-0.188
AGGATATA	-0.0497
GTAACCCA	-0.0452
CGGACCCG	0.346
CGGAATTA	0.401
TATACCGA	0.383
TAATCCTA	-0.00858
CTCGGCGC	0.383
AATTTCCT	-0.0502
ATCCGACA	0.442
GGCAGGCA	0.0342
ATTTCGCA	0.0506
ATCCGGTG	0.397
GATCACCA	-0.056
CTCCATTA	-0.148
CCTTCCGA	0.451
AATATCTA	-0.0944
TCGGAACA	0.479
GGTCCCGA	0.39
AATTTCCG	0.425
AGCTCGGA	0.454
CCATAAGG	-0.314
GCGAGGTA	-0.124
CACCGAGG	0.308
ACGTGATA	-0.167

Sequence	PBM E-score
ATGTTCCA	-0.0991
GCCGAAGC	0.385
CGTGCCCA	0.00213
ACCAATCT	0.0037
TATTCCCA	0.0571
CGCTATAC	0.0197
CATCCGAC	0.455
CCCCGACG	0.277
TGCCGGCA	0.296
CATATCCG	0.403
GTTCCCCA	-0.244
CGGAAGCA	0.435
CGTTCCAA	-0.0817
AGATCCCG	0.407
ATGAAAAT	0.0835
CATCCGGC	0.397
AGCATTCA	-0.0667
CTCCCAAG	-0.114
ACATCCTG	-0.0816
CATAACCC	0.051
GTGTAAAA	-0.0759
TCGGGTCA	0.427
CTCGGCTC	0.422
ATTACCCA	-0.0268
ACTGACCT	-0.2

Sequence	PBM E-score
AGGGTAAA	0.0281
CGGTCCAG	-0.0508
AATGGAAA	0.0387
AGGAAAGA	-0.174
CTTAGAAG	-0.29
ACCCGCGT	0.188
ACCTAAAG	-0.0577
CCCAGAGC	-0.299
GGGAAATA	0.157
CGTTCCAG	-0.0906
AGAAGGGG	-0.169
ACCGGAGA	0.187
AGTCCCGC	0.15
TCGGGAAA	0.443
GAACCGAC	0.286
ATTCGGGG	0.34
CTCCCGAA	0.43
TCCGAGGA	0.453
ACACTGAG	-0.128
GCTCAGAC	-0.19
CCCCGAGA	0.326
ATGGATAA	0.024
ACCTCGGC	0.415
GTCCCCGA	0.288
GGGAAGTA	0.184

Sequence	PBM E-score
CCTCCGAG	0.4
CTTAAAAA	-0.232
GGGCATGA	-0.248
CCTTCAAG	-0.097
ACTTATCT	-0.211
AGAATAAA	-0.194
CCTTCCGC	0.306
AGTCCCGA	0.389
ACGAATAC	-0.0867
GCCGGAAA	0.401
ATTTCGGA	0.454
ATCCTCGC	-0.0124
CCCTGCTA	-0.236
ACGAATCC	0.009
TCCGCCAA	0.233
CAGAGCGG	-0.0262
CCATAGCC	0.0889
ACAATCTG	-0.064
CAATGTAA	0.112
GATTCGCC	-0.0248
ATCGGAAC	0.428
CTCGGGCC	0.343
